Several values for one entry are separate records, joined by “and”; a condition that tells them apart may be missing. Equal values may be shown once. Hit rate of the full screen: of about 5,500 compounds, about 2,000 (36%) were called active. Another 18% or so got no clear call; they are omitted. No stated cut-off is given here; in the data, active means normalized growth mostly below about 0.91 (no sharp cut-off); inconclusive means no clear call, values can overlap the other calls; inactive means mostly above about 0.92. Some of the results follow.
Assay: chemical genetic growth profiling, strain panel (AID 1159580);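 further: tested at 20 µM; growth read once vehicle control cultures reached saturation at 30 °C; 1 = growth at the plate median or of vehicle wells; lower values mean less growth of the strain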
Settings: S. cerevisiae deletion strains, growth OD

Measured: normalized growth

CO[C@@]12[C@@H]3NC3CN1C1=C(C(=O)C(N)=C(C)C1=O)[C@@H]2COC(N)=O (some centres not stated)
inactive: locus YAL013W, strain DEP1, hits give low values 0.997 | locus YAL021C, strain ccr4, hits give low values 0.98 | locus YAL026C, strain drs2, hits give low values 0.969 | locus YAL030W, strain snc1, hits give low values 0.989 | locus YBL061C, strain skt5, hits give low values 0.964 | locus YBR009C, strain hhf1, hits give low values 1 | locus YBR021W, strain FUR4, hits give low values 0.995 | locus YBR023C, strain chs3, hits give low values 0.962 | locus YBR171W, strain sec66, hits give low values 0.958 | locus YBR229C, strain ROT2, hits give low values 1 | locus YBR231C, strain swc5, hits give low values 0.954 | locus YBR279W, strain paf1, hits give low values 0.978 | locus YCL011C, strain gbp2, hits give low values 0.95 | locus YCL016C, strain dcc1, hits give low values 1.01 | locus YCL029C, strain bik1, hits give low values 0.971 | locus YCL069W, strain vba3, hits give low values 0.984 | locus YCR088W, strain abp1, hits give low values 0.971 | locus YDL005C, strain med2, hits give low values 0.972 | locus YDL035C, strain GPR1, hits give low values 1 | locus YDL040C, strain nat1, hits give low values 0.973 | locus YDL074C, strain BRE1, hits give low values 1.04 | locus YDL101C, strain DUN1, hits give low values 1.01 | locus YDL134C, strain PPH21, hits give low values 1.01 | locus YDL185W, strain tfp1, hits give low values 0.972 | locus YDL192W, strain arf1, hits give low values 0.974 | locus YDR001C, strain nth1, hits give low values 0.954 | locus YDR069C, strain doa4, hits give low values 0.926 | locus YDR101C, strain arx1, hits give low values 1 | locus YDR137W, strain rgp1, hits give low values 0.955 | locus YDR150W, strain NUM1, hits give low values 0.987 | locus YDR159W, strain sac3, hits give low values 0.998 | locus YDR162C, strain NBP2, hits give low values 1.05 | locus YDR195W, strain ref2 0.879 | locus YDR297W, strain sur2, hits give low values 0.966 | locus YDR318W, strain mcm21, hits give low values 0.977 | locus YDR334W, strain swr1, hits give low values 0.934 | locus YDR335W, strain msn5, hits give low values 0.963 | locus YDR388W, hits give low values 0.982 | locus YDR392W, strain spt3, hits give low values 1.06 | locus YDR502C, strain sam2, hits give low values 1.01 | locus YEL003W, strain gim4, hits give low values 0.973 | locus YEL037C, strain rad23, hits give low values 0.975 | locus YEL061C, strain CIN8 (second series), hits give low values 0.95 | locus YEL061C, strain CIN8, hits give low values 0.998 | locus YER015W, strain faa2, hits give low values 1 | locus YER016W, strain bim1, hits give low values 1.01 | locus YER110C, hits give low values 0.968 | locus YER111C, strain swi4, hits give low values 0.981 | locus YER155C, strain BEM2 (second series), hits give low values 0.962 | locus YER155C, strain BEM2, hits give low values 0.993 | locus YER167W, strain BCK2, hits give low values 0.994 | locus YFR010W, strain ubp6, hits give low values 0.927 | locus YGL078C, strain dbp3, hits give low values 0.996 | locus YGL086W, strain mad1, hits give low values 0.963 | locus YGL167C, strain pmr1, hits give low values 0.94 | locus YGL173C, strain kem1, hits give low values 0.981 | locus YGL227W, strain vid30, hits give low values 0.974 | locus YGL240W, strain doc1, hits give low values 0.966 | locus YGL248W, strain PDE1, hits give low values 1 | locus YGL253W, strain hxk2, hits give low values 0.988 | locus YGR078C, strain PAC10, hits give low values 1.04 | locus YGR135W, strain pre9, hits give low values 1.02 | locus YGR229C, strain SMI1, hits give low values 1.02 | locus YGR252W, strain gcn5, hits give low values 0.943 | locus YHR013C, strain ard1, hits give low values 0.985 | locus YHR027C, strain rpn1, hits give low values 0.978 | locus YHR030C, strain SLT2, hits give low values 0.993 and 0.988 | locus YHR079C, strain IRE1 (second series), hits give low values 0.994 | locus YHR079C, strain IRE1, hits give low values 0.957 | locus YHR094C, strain hxt1, hits give low values 0.975 | locus YHR129C, strain ARP1, hits give low values 1 | locus YHR142W, strain chs7, hits give low values 0.987 | locus YHR200W, strain rpn10, hits give low values 0.971 | locus YIL066C, strain RNR3, hits give low values 0.998 | locus YIL073C, strain SPO22, hits give low values 0.914 | locus YIL125W, strain kgd1, hits give low values 0.996 | locus YIR030C, strain dcg1, hits give low values 0.991 | locus YJL092W, strain hpr5, hits give low values 0.936 | locus YJL095W, strain BCK1 (second series), hits give low values 0.967 | locus YJL095W, strain BCK1, hits give low values 1.04 and 0.999 | locus YJL115W, strain asf1, hits give low values 0.968 | locus YJL129C, strain trk1, hits give low values 0.96 | locus YJL134W, strain LCB3, hits give low values 1 | locus YJL154C, strain vps35, hits give low values 0.958 | locus YJL164C, strain tpk1, hits give low values 1.01 | locus YJL166W, strain qcr8, hits give low values 0.932 | locus YJL168C, strain set2, hits give low values 0.983 | locus YJL187C, strain SWE1 (second series), hits give low values 1.01 | locus YJL187C, strain SWE1, hits give low values 0.98 | locus YJR043C, strain POL32, hits give low values 0.98 | locus YJR066W, strain TOR1, hits give low values 0.941
active: locus YCL061C, strain MRC1, hits give low values 0.919

From PubChem BioAssay AID1159580 (chemical genetic matrix, 2015)
